Source: the supplement of paper PMC9334596
Several values for one entry are separate records, joined by “and”; a condition that tells them apart may be missing. Equal values may be shown once. In all, about 5,300 compounds were measured (“PER2::LUC luminescence relative to vehicle control”: median about 0.96, highest 2% from about 1.3 on). The entries come from a sample that favours the highest values as a whole.

Test system: mPer2Luc MEF
Assay: PER2::LUC luminescence relative to vehicle control (fold of vehicle); higher = higher PER2::LUC reporter signal
Details: 10 µM
Summary of the method: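 Mouse embryonic fibroblasts carrying the mPer2Luc reporter were seeded at ~3000 cells per well in 384-well plates, 48 h before compounds from commercial libraries were added at 10 μM. Cells were grown in DMEM with 10% FBS at 37 °C and 5% CO2. Luminescence was read with the ONE-Glo luciferase assay system 24 h and 30 h after treatment, followed by an alamarBlue viability assay. The value is PER2::LUC luminescence as fold of vehicle control.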

| SMILES | PER2::LUC luminescence (time after treatment 24 h) | PER2::LUC luminescence (time after treatment 30 h) |
| --- | --- | --- |
| CCCCCCCC/C=C/CCCCCCCCOP(=O)([O-])OCC[N+](C)(C)C | 1.02 | 0.935 |
| CC(=O)N[C@H]1[C@H]([C@H](O)[C@H](O)CO)O[C@@](Oc2c[nH]c3ccc(Br)c(Cl)c23)(C(=O)O)C[C@@H]1O | 1 | 0.967 |
| O=C1/C(=C/c2ccc(O)c(O)c2)Oc2c1ccc(O[C@@H]1O[C@H](CO)[C@@H](O)[C@H](O)[C@H]1O)c2O | 0.983 | 0.93 |
| N=C(N)NC(=O)c1nc(Cl)c(N)nc1N | 1.32 | 1.12 |
| CC1(C)CC(NC(=O)C(=O)Nc2ccc(Cl)cc2)CC(C)(C)N1 | 0.958 | 1 |
| CCCCC(=O)O[C@]1(C(=O)CO)[C@@H](C)C[C@H]2[C@@H]3CCC4=CC(=O)C=C[C@]4(C)[C@@]3(F)[C@@H](O)C[C@@]21C | 0.684 and 0.795 | 1.37 and 1.15 |
| COc1ccc2c(c1)OCc1c-2oc2cc(OC)ccc12 | 1.52 | 1.8 |
| CC(=O)OCC(=O)[C@@]12OC3(CCCC3)O[C@@H]1C[C@H]1[C@@H]3CCC4=CC(=O)C=C[C@]4(C)[C@@]3(F)[C@@H](O)C[C@@]12C | 0.828 | 1.13 |
| O=Cc1ccc2cccc(O)c2n1 | 1.1 | 0.962 |
| Cc1cc(C)c(/C=C2\C(=O)Nc3ccc(Cl)cc32)[nH]1 | 1.06 | 1.02 |
| O=c1ccc2cc(O)c(O)cc2o1 | 0.867 | 0.732 |
| COc1ccc2[nH]c([S@@+]([O-])Cc3ncc(C)c(OC)c3C)nc2c1 | 1.02 and 1.01 and 1.11 | 1.01 and 0.923 and 1.08 |
| C=CC(C1=CC(=O)C(OC)=CC1=O)c1ccc(OC)cc1 (stereo not drawn) | 1.16 | 1.02 |
| CC1=C(/C=C/C(C)=C/C=C/C(C)=C/C=C/C=C(C)/C=C/C=C(C)/C=C/C2=C(C)C(=O)CCC2(C)C)C(C)(C)CCC1=O | 0.908 | 0.963 |
| COc1cccc(CNC(=O)Nc2nc(-c3ccncc3)cs2)c1 | 0.558 | 0.601 |
| COc1ccc(-c2cc(=O)c3c(O)cc(OC)cc3o2)cc1 | 1.29 | 1.46 |
| Cc1cc(NC(=O)Nc2ccc3c(ccn3C)c2)sn1 | 1.59 | 1.52 |
| O=C(Nc1cccc(C(F)(F)F)c1)Nc1cc(Cl)ccc1C(=O)O | 1.07 | 1 |
| CCC(=O)OCC(=O)[C@@]1(OC(=O)CC)[C@@H](C)C[C@H]2[C@@H]3CCC4=CC(=O)C=C[C@]4(C)[C@@]3(F)[C@@H](O)C[C@@]21C | 0.454 and 0.475 | 1.01 and 0.98 |
| Cc1cccc(C#Cc2ccccc2)n1 | 1.56 and 1.59 and 1.5 | 1.16 and 1.75 and 1.47 |
| CC[C@H](C)[C@@H]([C@@H](CC(=O)N1CCC[C@H]1[C@H](OC)[C@@H](C)C(=O)N[C@@H](Cc1ccccc1)c1nccs1)OC)N(C)C(=O)[C@@H](NC(=O)[C@@H](NC)C(C)C)C(C)C | 0.338 | 0.385 |
| CCCCC[C@H](O)/C=C/[C@@H]1[C@@H](C/C=C\CCCC(=O)O)[C@H](O)C[C@H]1O | 1.1 | 1.1 |

| SMILES | PER2::LUC luminescence (time after treatment 24 h) | PER2::LUC luminescence (time after treatment 30 h) |
| --- | --- | --- |
| C=C1C[C@@]23CC[C@H]4[C@@](C)(CCC[C@@]4(C)C(=O)O)[C@@H]2CC[C@]1(O)C3 | 0.886 | 1.12 |
| NC(=O)[C@@H]1CC[C@H](c2ccc(OCc3ccccc3F)cc2)N1 | 0.937 | 1.12 |
| O=C1C[C@@H](c2ccc(O)cc2)Oc2cc(O)cc(O)c21 | 1.46 | 1.25 |
| CC(C)(O)c1ccc2c(c1)ncn2-c1cccc(-c2ccccc2C#N)c1 | 0.829 | 0.89 |
| COc1ccc(/C=C/c2ccccc2F)cc1 | 1.2 | 1.26 |
| CCOC(=O)COc1ccc2c(=O)cc(-c3ccccc3)oc2c1 | 1.06 | 1.08 |
| COc1ccc(CC(=O)c2ccc(O)cc2O)cc1 | 1.63 | 1.51 |
| CC(N)(C(=O)O)c1ccc(C(=O)O)cc1 (racemic) | 0.971 | 0.694 |
| COc1cc(OC)c2c(=O)cc(-c3ccccc3)oc2c1 | 1.01 | 1.12 |
| CCCCC(CC)COC(=O)C=Cc1ccc(OC)cc1 (stereo not drawn) | 1.09 | 1.14 |
| O=C(Nc1ccc(Cl)cc1CN1C(=O)c2ccccc2C1=O)c1ccccc1O | 1.03 | 1.02 |
| CC(=O)Oc1ccccc1C(=O)Nc1ncc([N+](=O)[O-])s1 | 0.826 | 1.16 |
| CCCCOC(=O)c1ccc(N)cc1 | 1.06 and 1.09 | 1.28 and 1.2 |
| CCCCOc1ccc(CC(=O)NO)cc1 | 1.01 | 1.01 |
| COc1cc2ncnc(Nc3cccc(I)c3)c2cc1OC | 0.808 | 0.774 |
| CCCOc1ccc(C(=O)OCCN(CC)CC)cc1N | 1.03 | 0.962 |
| COc1ccc(-c2cc(=O)c3c(O)cc(O)cc3o2)cc1 | 1.41 | 1.56 |
| CCCCOC(=O)c1ccc(O)cc1 | 1.63 and 1.43 | 1.61 and 1.57 |
| COc1cc(C)c2c(=O)cc(-c3ccccc3)oc2c1 | 1.64 | 1.76 |
| Cc1cc2nc3c(=O)[nH]c(=O)nc-3n(C[C@H](O)[C@H](O)[C@H](O)COP(=O)(O)O)c2cc1C | 1.22 | 0.887 |
| CCCC(=O)OCc1ccc(OC(=O)/C=C(C)/C=C/C=C(C)/C=C/C2=C(C)CCCC2(C)C)cc1 | 1.02 | 1.16 |
| O=C1CN(/N=C/C=C/c2ccc([N+](=O)[O-])o2)C(=O)N1 | 1.04 | 1.01 |
